Shiga toxin inh = inhibitors of Shiga toxin in Vero cells. Vero cells, Shiga toxin protein synthesis inhibition reporter. inhibition, % at 38.7 µM. 9.2% of 290,000 active. AID 2315; in the data active = inhibition mostly above about 28%, no sharp cut-off; inactive = mostly below about 43%; note: 0% is about no effect
Pf growth 96h = inhibits malaria parasite growth, 96 h; P. falciparum luciferase reporter growth, 96 h; Potency, µM (series often up to 28.7 µM), for the others: at the highest dose activity change, negative = inhibition, most hits filed as inhibitors; 6.9% of 320,000 active; AID 504834; note: potency is the fitted concentration of half-maximal effect; % is set by controls: 0 for no effect and ±100 for the full control effect
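Compounds incubated with erythrocytes infected by luciferase-expressing P. falciparum (2% hematocrit, 0.05% parasitemia final) for 96 hours, 37 C in 5% CO2. Growth inhibition scored as decreased luciferase luminescence.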
SARS PLP yeast = blocks SARS-CoV papain-like protease in a yeast assay | S. cerevisiae expressing SARS-CoV PLpro, growth rescue | 0.19% of 330,000 active | Potency, µM (top dose mostly 32.9 µM), for inactives: at the highest dose activity, positive = growth rescue, usual class: activators; calls by dose curve; note: potency is the fitted concentration of half-maximal effect; 0% is about no effect; nearly all actives have a fitted effect of over 55% in size
NS1 inh = influenza NS1 inhibition; Potency, µM (top dose mostly 46.1 µM), without a hit: at the highest dose activity, positive = more growth; 0.4% of 270,000 active; calls by dose curve; note: potency is the fitted concentration of half-maximal effect; actives are rising curves; nearly all actives have a fitted effect of over 50% in size
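Recovery from NS1-induced slow growth read by OD600 in budding yeast switched to galactose assay medium (pH 6.0, -URA) at 1:100 dilution. Compound 23 nl per well; the matching strain lacking NS1 serves as control.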
Pf growth 48h = P. falciparum growth inhibition at 48 hours (one generation); P. falciparum luciferase growth in erythrocytes, 48 h; Potency, µM (top dose mostly 28.7 µM), inactives show at the highest dose activity change, negative = inhibition, actives largely listed as inhibitors; 5.9% of 310,000 active; AID 504832; note: potency is the fitted concentration of half-maximal effect; % is set by controls: 0 for no effect and ±100 for the full control effect
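Read-out is firefly luciferase luminescence from an integrated reporter in P. falciparum, so falling signal marks reduced parasite growth. Infected erythrocytes were at 2% hematocrit and 0.1% parasitemia (final) in Albumax-supplemented RPMI 1640.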
CHX counter = counter-screen for Shiga toxin inhibitors: cycloheximide protein synthesis inhibition; cell reporter, cycloheximide protein synthesis inhibition counterscreen; max response, %; 12% of 300,000 active; AID 2314; in the data active = max response mostly above about 13%, no sharp cut-off; inactive = mostly below about 14%; note: read at 38.3 µM for the half of the compounds with a filed dose; 0% is about no effect
An asterisk follows results filed as active. An excerpt weighted towards active compounds, which were near 21% of everything screened. Unless noted, calls come from the whole dose curve; as a rule, active = well fitted inhibition curve with a large enough effect; inconclusive = small, poorly fitted or top-dose-only effect, or another doubt; inactive = no such curve, though single readings can be large or run the other way.

`C/C(CC(=O)Nc1c(C)cc(C)cc1C)=N\NC(=O)c1cnccn1` gave Shiga toxin inh 22.7, Pf growth 96h inconclusive, SARS PLP yeast 13.5%, NS1 inh -3.0%, Pf growth 48h -0.3% and CHX counter 49.9*.
For CCOc1ccc(CO/N=C/c2c(C)[nH]c(=O)[nH]c2=O)cc1 the results were Shiga toxin inh -6.0, Pf growth 96h -19.0%, SARS PLP yeast -0.4%, Pf growth 48h -7.3% and CHX counter -2.6.
`COc1ccc(/C=C/C2=NNC(=O)CC2)cc1` gave Shiga toxin inh 65.8, Pf growth 96h 205.3%, SARS PLP yeast 0.2%, Pf growth 48h 96.6% and CHX counter 26.6*.
For COC(=O)CN(C(=S)Nc1ccc(F)cc1)C1CC(=O)N(c2ccccc2)C1=O (configuration not stated) the results were Shiga toxin inh -7.9, Pf growth 96h 7.4%, SARS PLP yeast 23.3%, NS1 inh 0.9%, Pf growth 48h 10.4µM* and CHX counter -2.0.
CCC1=C(OC(=O)N(CC)CC)N2C(=O)OC(=NCc3ccccc3)[C@]2(C)[C@H]2C1=CC[C@H]1C(=O)N(CC(=O)OC)C(=O)[C@H]12 was read as Shiga toxin inh -2.2, Pf growth 96h 9.28µM*, SARS PLP yeast 1.9%, NS1 inh -6.7%, Pf growth 48h 8.28µM* and CHX counter -1.8.
For O=C(CN1CC[n+]2c(-c3ccccc3)csc21)c1ccc(Br)cc1 the results were Shiga toxin inh 15.9, Pf growth 96h inconclusive, SARS PLP yeast 1.9%, NS1 inh inconclusive, Pf growth 48h 7.38µM* and CHX counter 1.6.
For CCn1cc(Br)c(C(=O)Nc2cccc(SC)c2)n1 the results were Shiga toxin inh active, Pf growth 96h 9.2%, SARS PLP yeast -8.7%, NS1 inh -10.7%, Pf growth 48h 87.1% and CHX counter 32.4*.
Screening O=C(Cn1cccn1)c1ccccc1 returned Shiga toxin inh 18.2, Pf growth 96h -0.9%, SARS PLP yeast 2.3%, Pf growth 48h inconclusive and CHX counter 6.3.
Screening COc1ccc(S(=O)(=O)N2CCCCCC2)cc1NC(=O)CN1C(=O)NC(C)(c2ccccc2)C1=O (configuration not stated) returned Pf growth 96h 4.15µM*, SARS PLP yeast 2.0% and Pf growth 48h 9.28µM*.
CC1CCN(S(=O)(=O)c2ccc3c(c2)N(CC(=O)NCCCN2CCCCC2)C(=O)CS3)CC1 was read as Shiga toxin inh 12.9, Pf growth 96h 9.3%, SARS PLP yeast -0.9%, NS1 inh -3.2%, Pf growth 48h inconclusive and CHX counter -2.5.
Screening COc1ccc(C(C(=O)NC(C)(C)C)N(CCC(C)C)C(=O)CCC(=O)Nc2cc(C)on2)cc1 (configuration not stated) returned Shiga toxin inh 4.9, Pf growth 96h inconclusive, SARS PLP yeast -2.3%, NS1 inh -3.0%, Pf growth 48h inconclusive and CHX counter -3.4.
CC(C)(C)c1ccc(C(=O)N2CCN(Cc3ccccc3)CC2)cc1 was read as Shiga toxin inh 5.2, Pf growth 96h -9.6%, SARS PLP yeast 10.5%, NS1 inh 27.4%, Pf growth 48h inconclusive and CHX counter 3.4.
COc1ccc(/C=C/C(=O)c2c(OC)cc(O)cc2OC)cc1 was read as Shiga toxin inh 65.2* and CHX counter 36.2*.
Screening Cc1ccc(NC(=O)c2cc3cc(OC(F)(F)F)ccc3[nH]2)cc1 returned Shiga toxin inh 4.7, Pf growth 96h inconclusive, SARS PLP yeast -1.1%, NS1 inh 2.6%, Pf growth 48h inconclusive and CHX counter 6.5.
`O=[N+]([O-])c1ccc2nc(CN3CCCCC3)[nH]c2c1` gave Shiga toxin inh 19.6, Pf growth 96h 46.5%, SARS PLP yeast -3.2%, Pf growth 48h -3.7% and CHX counter 14.9.
For S=C1NCN(Cc2ccco2)CN1 the results were Shiga toxin inh 1.7, Pf growth 96h 60.7%, SARS PLP yeast 0.8%, NS1 inh 4.6%, Pf growth 48h 40.2% and CHX counter -0.6.
O=c1oc2ccccc2nc1/C=C(\O)c1ccccc1 was read as Shiga toxin inh 103.7*, Pf growth 96h 3.7%, SARS PLP yeast -6.9%, NS1 inh -99.4%, Pf growth 48h -21.5% and CHX counter 63.2*.
Screening O=C(CSc1nnc(NCc2ccccc2)s1)c1ccco1 returned Shiga toxin inh 78.0*, Pf growth 96h inconclusive, SARS PLP yeast -1.4%, NS1 inh -17.3%, Pf growth 48h -15.7% and CHX counter 15.6.
For COC(CNC(=O)c1coc2nc3ccccc3nc12)OC the results were Shiga toxin inh 3.1, Pf growth 96h inconclusive, SARS PLP yeast -1.6%, NS1 inh -5.0%, Pf growth 48h inconclusive and CHX counter 14.1.
Screening COc1ccc(C(=O)N/C(=C\c2ccc3c(c2)OCO3)C(=O)Nc2cccc(C(=O)O)c2)cc1 returned Shiga toxin inh -5.7, Pf growth 96h inconclusive, SARS PLP yeast 0.4%, Pf growth 48h -2.9% and CHX counter 8.9.
NCCC[C@@H](N)C(=O)O was read as NS1 inh 0.0%.
For COc1cc([N+](=O)[O-])ccc1NC(=O)Oc1ccc(NC(C)=O)cc1 the results were Shiga toxin inh 11.7, Pf growth 96h 71.5%, SARS PLP yeast -2.2%, NS1 inh -3.2%, Pf growth 48h -0.1% and CHX counter -5.8.
Cn1cc(C(=O)N2CCCC(Nc3ccc(F)cc3)C2)c2ccccc21 (configuration not stated) was read as Shiga toxin inh -5.2, Pf growth 96h -7.6%, SARS PLP yeast -5.2%, NS1 inh -2.8%, Pf growth 48h -3.5% and CHX counter -2.9.
CN(C)CCNC(=O)c1onc(CSc2ccc(F)cc2)c1C(=O)NCCN(C)C was read as Shiga toxin inh 3.2, Pf growth 96h 3.0%, SARS PLP yeast -4.1%, NS1 inh 18.9%, Pf growth 48h 13.1µM* and CHX counter -6.2.
For O=S(=O)(c1ccc(Cl)cc1)N1CCN(C(=S)Nc2ccc(F)c(Cl)c2)CC1 the results were Shiga toxin inh -10.2, Pf growth 96h 0.5%, SARS PLP yeast -3.2%, NS1 inh 4.8%, Pf growth 48h 0.657µM* and CHX counter -2.3.
`Cc1ccc(C(=O)N2CCN(S(=O)(=O)c3cc(Br)ccc3Br)CC2)o1` gave Shiga toxin inh -6.6, Pf growth 96h -9.2%, SARS PLP yeast 1.0%, NS1 inh -2.9%, Pf growth 48h -10.0% and CHX counter -5.6.
Screening O=C1CCC(C(=O)N2CCC(CO)(Cc3ccc(Cl)cc3)CC2)=NN1 returned Shiga toxin inh 9.6, Pf growth 96h 14.6%, SARS PLP yeast 1.6%, NS1 inh 6.6%, Pf growth 48h 14.8% and CHX counter 3.5.
CCN(CC)C1=NC(=[N+](CC)CC)c2ccccc21 was read as Shiga toxin inh -4.8, Pf growth 96h 0.294µM*, SARS PLP yeast -1.4%, NS1 inh -9.2%, Pf growth 48h 0.738µM* and CHX counter -3.0.
`CCc1nnc(NC(=O)CSc2nnc(-c3ccc(NS(=O)(=O)c4ccccc4)cc3)o2)s1` gave Shiga toxin inh -12.5, Pf growth 96h inconclusive, SARS PLP yeast 7.4%, NS1 inh -26.7%, Pf growth 48h 8.2% and CHX counter -2.3.
Screening O=C(CN1CCCC1c1cccs1)N1CCN(S(=O)(=O)c2cccc(F)c2)CC1 (configuration not stated) returned Pf growth 96h inconclusive, SARS PLP yeast -30.4% and Pf growth 48h inconclusive.

From PubChem BioAssay
